Measurements from PubChem BioAssay (NCATS).
A number with no mark means an inactive call. Inconclusive results are not listed. The source made the active and inactive calls. Unless noted, the call rests on the fitted dose curve; in most records, active means well fitted curve in either direction with a large enough effect (not every such curve was filed as active); inconclusive means small, poorly fitted or top-dose-only effect, or another doubt; inactive means flat fitted curve, though single readings scatter.

Experiments:
[1] = target: Lysosomal acid glucosylceramidase (Homo sapiens) (UniProt P04062); assay: Glucocerebrosidase-p2 (AID 348; in the data active means potency below about 10 µM; further: potency means the concentration at half of the fitted maximal effect); settings: purified GBA, blue fluorogenic substrate, 40 min
Outline: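 Normal human glucocerebrosidase (0.2 nM) with blue fluorogenic substrate (80 uM final) in citrate/phosphate pH 5.9 with 10mM sodium taurocholate, 0.01% tween-20; 40 min RT, NaOH/glycine stop; fluorescence Ex 365/Em 440; AC50 from a titration from 0.6 nM upwards.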

[2] = AP1 Signaling Pathway (AID 357); settings: ME-180 AP-1-bla reporter, EGF-induced, beta-lactamase ratio, 5 h; at 7.69 µM (top of the series) unless noted;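 further: ME-180 reporter cells stimulated with EGF at its EC50 level; on the % scale 0 is the no-effect control and ±100 the full control effect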
Outline: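 Modulation of EGF-driven AP-1 transcription was assessed with a beta-lactamase reporter in ME-180 cells. Compound and EC50 EGF were co-incubated 5 hours at 37 °C before 2.5-hour CCF4 loading at room temperature and dual-emission reading.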

[3] = target: Cytochrome P450 1A2 (Homo sapiens) (UniProt P05177); assay: p450-cyp1a2 (AID 410; calls by dose curve; further: potency means the concentration at half of the fitted maximal effect;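 on activity change, negative = inhibition: -100% = full effect of reference inhibitor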); settings: recombinant CYP1A2, luciferin-ME demethylation, luminescence; series mostly up to 11.4 µM
Outline: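 O-Demethylation of luciferin 6' methyl ether by human CYP1A2 is monitored as luciferase luminescence. Substrate sits at Km (100uM); enzyme is 20nM. Values are scaled to 57 uM furafylline as maximal inhibition.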

[4] = NFAT Signaling Pathway (AID 444); settings: Jurkat NFAT-bla M1, carbachol, beta-lactamase ratio, 5 h; at 7.69 µM (top of the series) unless noted;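 further: carbachol stimulus at about its EC50 of 1 µM final; on the % scale 0 is the no-effect control and ±100 the full control effect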
Outline: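 Jurkat cells with NFAT-driven β-lactamase reporter and co-expressed M1 receptor, stimulated with carbachol (final 1 uM, ~EC50), compound titration, 5 h at 37 °C. CCF4 loaded 1 h at RT; 460/530 nm ratio gave %activity and AC50.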

[5] = Stat Signaling Pathway (AID 446); settings: ME-180 (cervical carcinoma) SIE beta-lactamase reporter, IL-6 stimulated, 5 h; at 7.69 µM (top of the series) unless noted;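 further: ME-180 cervical cancer cells given 40 pM IL-6 alongside compound; SIE-controlled beta-lactamase reporter measured as 460/530 nm FRET emission ratio; on the % scale 0 is the no-effect control and ±100 the full control effect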
Outline: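 Emission at 460 and 530 nm (excitation 405 nm) reports SIE-controlled beta-lactamase in ME-180 cells. Cells received compound with 40 pM IL-6 for 5 hrs at 37 C; data scaled between 300 pM IL-6 and 125 nM JAK-inhibitor controls.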

[6] = target: Glucocorticoid receptor (Homo sapiens) (UniProt P04150); assay: GR-GFP Redistribution (AID 450;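 active means compounds whose dose series gives a full or clear partial fitted curve of increased nuclear translocation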; further: potency means the concentration at half of the fitted maximal effect); settings: U2OS GR-GFP nuclear translocation, laser cytometry, 2 h
[7] = target: Glucocorticoid receptor (Homo sapiens) (UniProt P04150); assay: GR-EFC Redistribution (AID 451; calls by dose curve; further: potency means the concentration at half of the fitted maximal effect); settings: CHO-K1 GR-EFC translocation, beta-gal luminescence, 2 h
Outline: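 CHO-K1 cells expressing nuclear EA and GR-ED fragments of b-gal; compounds titrated up to 46 uM final, 2 h at 37 C. GR nuclear translocation read as complemented b-gal luminescence after 1 h RT detection.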

[8] = target: Mitogen-activated protein kinase 10 (Mus musculus) (UniProt Q61831); assay: JNK3 AlphaScreen Assay (AID 530); settings: JNK3 lysate, c-Jun phosphorylation; series mostly up to 11.4 µM;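 further: kinase came from lysate of stimulated human HepG2 cells; signal reports phosphorylation of biotinylated GST-cJun 1-79 at Ser73 with 10 µM ATP; on the % scale 0 is the no-effect control and ±100 the full control effect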
Outline: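 Activity was read by AlphaScreen after JNK3-containing HepG2 lysate (cytokine pre-activated) phosphorylated biotinylated GST-cJun with 10 uM ATP at room temperature. Phospho-Ser73 cJun antibody with Protein-A acceptor beads provided detection.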

[9] = target: 3',5'-cyclic-AMP phosphodiesterase 4B (Homo sapiens) (UniProt Q07343); assay: qHTS Assay for Inhibitors of PDE-IV (AID 607; active means well fitted activation curve with a large enough effect in the main read-out, with a control signal flat, not every such curve was filed as active; further: % of control where 0% means no effect); settings: HEK293 ACTOne CNG channel cells, membrane potential fluorescence; series mostly up to 22.9 µM
Outline: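 The readout is membrane depolarisation from a cAMP-sensing CNG channel, detected with a potential dye at ex 535/em 590. Cells were HEK293-derived (endogenous PDE-IV) at 1000 cells/well, titrated up to 22.9 uM final.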

Chain of Cytochrome P450 1A2 (Homo sapiens) (P05177 whole entry, looked up): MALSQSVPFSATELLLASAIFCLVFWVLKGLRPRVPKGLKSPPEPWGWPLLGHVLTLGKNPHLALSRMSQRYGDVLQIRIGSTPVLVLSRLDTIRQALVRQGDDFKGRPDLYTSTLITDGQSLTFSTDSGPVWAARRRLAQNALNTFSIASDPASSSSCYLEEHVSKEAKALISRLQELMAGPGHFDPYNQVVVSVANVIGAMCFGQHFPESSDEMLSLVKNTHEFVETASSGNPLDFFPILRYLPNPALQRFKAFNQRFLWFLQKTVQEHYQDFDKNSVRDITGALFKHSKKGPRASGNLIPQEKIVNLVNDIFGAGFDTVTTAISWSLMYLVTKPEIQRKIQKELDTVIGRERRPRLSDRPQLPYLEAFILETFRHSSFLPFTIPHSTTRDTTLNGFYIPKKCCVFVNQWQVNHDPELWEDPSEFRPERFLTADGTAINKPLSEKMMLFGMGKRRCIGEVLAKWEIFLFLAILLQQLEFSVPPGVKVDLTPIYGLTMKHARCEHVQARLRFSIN
Chain of Lysosomal acid glucosylceramidase (Homo sapiens) (P04062 whole entry, looked up): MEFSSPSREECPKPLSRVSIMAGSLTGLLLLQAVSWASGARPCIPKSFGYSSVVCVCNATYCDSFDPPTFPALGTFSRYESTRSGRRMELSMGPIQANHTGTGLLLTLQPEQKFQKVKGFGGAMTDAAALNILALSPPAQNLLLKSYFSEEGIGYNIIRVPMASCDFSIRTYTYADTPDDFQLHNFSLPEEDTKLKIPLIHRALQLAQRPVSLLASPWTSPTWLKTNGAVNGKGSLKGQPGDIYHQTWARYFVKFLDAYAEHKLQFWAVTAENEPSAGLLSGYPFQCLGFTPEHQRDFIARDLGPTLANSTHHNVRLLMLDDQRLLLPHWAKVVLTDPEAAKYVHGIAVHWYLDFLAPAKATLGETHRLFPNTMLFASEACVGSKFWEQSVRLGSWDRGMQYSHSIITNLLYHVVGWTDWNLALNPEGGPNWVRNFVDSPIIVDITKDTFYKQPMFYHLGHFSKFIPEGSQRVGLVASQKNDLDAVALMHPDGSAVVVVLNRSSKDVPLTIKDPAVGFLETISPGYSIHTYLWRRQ
Chain of 3',5'-cyclic-AMP phosphodiesterase 4B (Homo sapiens) (Q07343 whole entry, looked up): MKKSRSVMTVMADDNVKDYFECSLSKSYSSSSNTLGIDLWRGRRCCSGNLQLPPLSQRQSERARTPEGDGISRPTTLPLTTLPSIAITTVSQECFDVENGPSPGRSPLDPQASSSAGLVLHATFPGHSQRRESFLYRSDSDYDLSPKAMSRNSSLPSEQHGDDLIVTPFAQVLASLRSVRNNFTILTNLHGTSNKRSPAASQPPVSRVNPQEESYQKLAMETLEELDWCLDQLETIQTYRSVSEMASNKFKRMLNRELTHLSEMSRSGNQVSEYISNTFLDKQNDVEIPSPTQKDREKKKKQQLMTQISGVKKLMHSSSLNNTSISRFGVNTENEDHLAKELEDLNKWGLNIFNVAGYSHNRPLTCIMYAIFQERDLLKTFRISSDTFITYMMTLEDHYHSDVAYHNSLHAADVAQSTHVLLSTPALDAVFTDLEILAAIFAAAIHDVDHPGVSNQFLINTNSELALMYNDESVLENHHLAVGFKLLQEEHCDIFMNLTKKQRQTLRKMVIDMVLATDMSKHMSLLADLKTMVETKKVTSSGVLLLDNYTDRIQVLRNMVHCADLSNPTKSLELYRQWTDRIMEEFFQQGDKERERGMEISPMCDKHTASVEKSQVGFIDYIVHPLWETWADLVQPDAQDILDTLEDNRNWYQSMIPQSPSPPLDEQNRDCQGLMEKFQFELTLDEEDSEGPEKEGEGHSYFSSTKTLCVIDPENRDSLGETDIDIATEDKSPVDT
Chain of Glucocorticoid receptor (Homo sapiens) (P04150 whole entry, looked up, the tested form may be a part): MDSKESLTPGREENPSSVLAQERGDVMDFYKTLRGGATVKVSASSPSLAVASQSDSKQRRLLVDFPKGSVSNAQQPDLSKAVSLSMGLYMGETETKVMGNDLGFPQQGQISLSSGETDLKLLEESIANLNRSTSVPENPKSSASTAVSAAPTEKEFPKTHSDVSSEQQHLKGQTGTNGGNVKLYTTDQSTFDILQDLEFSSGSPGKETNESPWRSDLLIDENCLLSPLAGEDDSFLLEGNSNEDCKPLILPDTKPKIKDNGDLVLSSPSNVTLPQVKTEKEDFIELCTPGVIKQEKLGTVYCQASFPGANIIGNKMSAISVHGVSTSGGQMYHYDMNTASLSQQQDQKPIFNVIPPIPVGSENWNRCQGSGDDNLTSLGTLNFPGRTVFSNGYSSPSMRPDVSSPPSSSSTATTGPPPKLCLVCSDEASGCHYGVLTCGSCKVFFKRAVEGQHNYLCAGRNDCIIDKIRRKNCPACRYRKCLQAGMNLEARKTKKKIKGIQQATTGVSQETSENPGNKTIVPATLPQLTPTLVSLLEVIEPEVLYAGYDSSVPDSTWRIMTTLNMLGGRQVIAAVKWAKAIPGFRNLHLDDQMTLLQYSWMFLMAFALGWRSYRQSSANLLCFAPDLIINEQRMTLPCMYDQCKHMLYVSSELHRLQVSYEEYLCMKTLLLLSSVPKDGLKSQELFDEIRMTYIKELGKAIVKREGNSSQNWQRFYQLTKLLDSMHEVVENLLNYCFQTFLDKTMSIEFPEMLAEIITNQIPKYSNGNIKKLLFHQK

| Structure (SMILES) | Potency [1] [µM] | activity change, negative = inhibition [2] [%] | Potency [3] | activity change, negative = inhibition [4] [%] | activity, negative = inhibition [5] [%] | Potency [6] [µM] | Potency [7] [µM] | Potency [8] | Potency [9] | activity change, negative = inhibition [3] |
| --- | --- | --- | --- | --- | --- | --- | --- | --- | --- | --- |
| Nc1nc(N)[n+]([O-])c(N)c1NCO | > 11.4 | 7.34 | inactive | 9.37 | 7 | > 46 | > 9.22 | inactive | inactive |  |
| O=C(O)c1cc2c(cc1S(=O)(=O)O)[C@H]1[C@@H]([C@H]3[C@H]2[C@@]2(Cl)C(Cl)=C(Cl)[C@]3(Cl)C2(Cl)Cl)[C@]2(Cl)C(Cl)=C(Cl)[C@@]1(Cl)C2(Cl)Cl | > 11.4 | 5.22 | inactive | 0.12 | -4.58 | > 46 | > 9.22 | inactive | inactive |  |
| C[C@]12CCC3c4ccc(OCC(=O)O)cc4CCC3C1CCC2=O (stereo not given in full) | > 11.4 | 6.42 |  | -1.29 | 9.48 | > 46 | > 9.22 | inactive | inactive | 0.7% [at 2.29 µM] |
| O=C(O)/C=C\C(=O)Nc1ncn[nH]1 | > 11.4 | 8.44 | inactive | 2.25 | 2.6 | > 46 | > 9.22 | inactive | inactive |  |
| COC(=O)[C@@H]1O[C@@H](SCCN)[C@@H](O)[C@H](O)[C@H]1O | > 11.4 | 0.576 |  | 2.51 | -0.339 | > 46 | > 9.22 | inactive | inactive | 10.2% [at 2.29 µM] |
| C[N+](C)(C)[C@H](Cc1c[nH]c(=S)[nH]1)C(=O)O | > 11.4 | 4.67 | inactive | -2.8 | 9.57 | > 46 | > 9.22 | inactive | inactive |  |
| O=C(O)c1ccccc1CN1CCC[C@@H](C(=O)O)C1 | > 11.4 | -3.95 | inactive | 12.7 | 8.09 | > 46 | > 9.22 | inactive | inactive |  |
| COc1ccc([C@H](O)c2ccccn2)cc1 | > 11.4 | -0.268 | inactive | 2.24 | 9.75 | > 46 | > 9.22 | inactive | inactive |  |
| Nc1nc2c(c(=O)[nH]1)N[C@H](CCNc1ccc(C(=O)O)cc1)CN2 | > 11.4 | -0.0764 | inactive | 14.5 | -3.77 | > 46 | > 9.22 | inactive | inactive |  |
| Clc1ccc2c(NCCNc3ccnc4cc(Cl)ccc34)ccnc2c1 | > 11.4 | -4.82 | 5.01 µM (active) | 4.01 | 9.24 | > 46 | > 9.22 | inactive | inactive |  |
| CCC(=O)Nc1ncnc2ncn(C(=O)CC)c12 | > 11.4 | 8.41 | inactive | 1.71 | 1.38 | > 46 | > 9.22 | inactive | inactive |  |
| c1ccc(CCCNc2nnnc3ccccc23)cc1 | > 11.4 | -4.34 | 3.98 µM (active) | -23 | -4.36 | > 46 | > 9.22 | inactive | inactive |  |
| O=C1Nc2ccccc2C1=Nc1ccc(S(=O)(=O)Nc2nccs2)cc1 | > 11.4 | -7.86 | inactive | 12.8 | -9.11 | > 46 | > 9.22 | inactive | inactive |  |
| Cn1c(N)c(N=Nc2ccc(S(N)(=O)=O)cc2)c(=O)n(C)c1=O | > 11.4 | 12.7 |  | 16.4 | 24.3 | > 46 | > 9.22 | inactive | inactive | -12.8% [at 2.29 µM] |
| O=C(O)CCC(O)=C1S(=O)(=O)OCCOS1(=O)=O | > 11.4 | -1.99 | inactive | 2.36 | 2.62 | > 46 | > 9.22 | inactive | inactive |  |
| Nc1nc(N)c2[nH]cnc2n1 (tested in a mixture with another compound) | > 11.4 | 4.54 |  | 20.2 | 4.45 | > 46 | > 9.22 | inactive | inactive | -5.5% [at 2.29 µM] |
| CCN(CC(=O)O)CC(=O)O | > 11.4 | -0.0102 | inactive | 0.338 | 13.7 | > 46 | > 9.22 | inactive | inactive |  |
| NCc1nnn(Cc2ccccc2)c1N | > 11.4 | 2.56 | inactive | 19.4 | -5.08 | > 46 | > 9.22 | inactive | inactive |  |
| Nc1nc2c(ncn2[C@@H]2C=C[C@@H](CO)C2)c(=O)[nH]1 | > 11.4 | 2.92 | inactive | 10.3 | 5.37 | > 46 | > 9.22 | inactive | inactive |  |
| CC(C)(C[C@@]1(C)NC(=O)NC1=O)OCc1ccccc1 | > 11.4 | -2.92 |  | -0.038 | 0.608 | > 46 | > 9.22 | inactive | inactive | -12.1% [at 2.29 µM] |
| O=S(=O)(O)[C@@H](c1ccccc1)[C@@H](O)c1ccccc1 | > 11.4 | 1.17 |  | 8.34 | 8.88 | > 46 | > 9.22 | inactive | inactive | -13.9% [at 2.29 µM] |
| [O-][N+](CCO)(CCO)c1ncnc2nc[nH]c12 | > 11.4 | 1.99 | inactive | -3.2 | -1.19 | > 46 | > 9.22 | inactive | inactive |  |
| O=C1CC[C@H](NC(=O)c2ccccc2)C(=O)N1 | > 11.4 | 5.12 | inactive | 4.46 | 2.96 | > 46 | > 9.22 | inactive | inactive |  |
| N[C@@H](Cc1ncccn1)C(=O)O | > 11.4 | -0.104 | inactive | 3.63 | 3.82 | > 46 | > 9.22 | inactive | inactive |  |
| c1cc2c(cc1C(N1CCNCC1)N1CCNCC1)OCO2 | > 11.4 | 1.84 |  | 8.42 | -2.48 | > 46 | > 9.22 | inactive | inactive | -3% [at 2.29 µM] |
| CC(=O)O[C@H]1CC[C@@]2(C)[C@@H](CC[C@H]3[C@H]2CC(=O)[C@@]2(C)[C@@H]3C[C@H]3CC(C)=CC(=O)[C@H]32)C1 | > 11.4 | 5.01 |  | 22 | -1.11 | > 46 | > 9.22 | inactive | inactive | -9% [at 2.29 µM] |
| O=C(O)CSc1nnc2c3ccccc3c3ccccc3c2n1 | > 11.4 | -9.84 | 0.0794 µM (active) | 22.2 | 10.3 | > 46 | > 9.22 | inactive | inactive |  |
| O=C(O)c1ccc(C(=O)Nc2cccc3ccccc23)c(C(=O)O)c1 | > 11.4 | 4.87 |  | 5.96 | 0.708 | > 46 | > 9.22 | inactive | inactive | -6.2% [at 2.29 µM] |
| O=C(O)CCSc1ncnc2nc[nH]c12 | > 11.4 | 15.6 | inactive | 1.77 | 0.335 | > 46 | > 9.22 | inactive | inactive |  |
| CC1CCC(C(=O)O)([C@H](Br)C(=O)O)CC1 (stereo not given in full) | > 11.4 | -2.54 | inactive | 13.7 | 8 | > 46 | > 9.22 | inactive | inactive |  |
